Active and inactive are the calls of the source. Rule for the calls: active = hit-call score of the fitted dose curve at least 0.9, where 1 is the maximum; inactive = score below 0.9.

A short description of assay [1]: ATG_E_Box_CIS: Attagene CIS-FACTORIAL HepG2 Assay for human Enhancer Box (E-box) (AID 2282936). Conditions: HepG2 E-box cis-reporter transcription, actives raise or lower the signal. The method, boiled down: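 Cells: HepG2 (human liver), transient MRTU transfection. Exposure 24 h. RNA → oligo(dT) RT → PCR → 6-FAM label → HpaI → CE. Activity fitted both directions relative to DMSO.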

The nature of assay [2]: ATG_M_61_CIS: Attagene CIS-FACTORIAL HepG2 Assay for M61 Transcription Factor (Internal Marker) (AID 2282937). Conditions: HepG2 Attagene CIS-FACTORIAL M61 internal marker reporter; actives raise or lower the signal. The method in brief: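 Readout: fluorescent reporter mRNA fragments resolved by capillary electrophoresis after RT-PCR. Transiently transfected human HepG2 cells carried MRTU constructs reporting endogenous TF activity; 24 h chemical exposure; gain or loss of signal fitted relative to DMSO.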

The nature of assay [3]: ATG_EGR_CIS: Attagene CIS-FACTORIAL HepG2 Assay for human Early Growth Response 1 (EGR1) (AID 2282938). The following applies: HepG2 Attagene CIS-FACTORIAL EGR reporter mRNA; actives raise or lower the signal. The method in brief: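 Read-out: fluorescent reporter-mRNA fragments resolved by capillary electrophoresis after RT-PCR, 24 h post-dose in transiently transfected HepG2. Endogenous transcription-factor activity reported via cis-element-regulated reporter units; gain or loss fitted relative to DMSO.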

Assay [4] is described as follows: ATG_M_19_CIS: Attagene CIS-FACTORIAL HepG2 Assay for M19 Transcription Factor (Internal Marker) (AID 2282939). Conditions: HepG2 Attagene CIS-FACTORIAL M19 internal marker reporter; actives raise or lower the signal. The method, boiled down:
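Chemical-treated HepG2 (24 h) with MRTU constructs; reporter transcripts detected by fluorescent RT-PCR fragment analysis on capillary electrophoresis. Internal background marker, DMSO as baseline.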

The nature of assay [5]: ATG_Ets_CIS: Attagene CIS-FACTORIAL HepG2 Assay for human Erythroblast Transformation Specific (ETS) (AID 2282941). Conditions: HepG2 ETS cis-reporter transcription, actives raise or lower the signal. The method, boiled down: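 Steps: transfect HepG2 with multiple reporter units; treat compound 24 h; isolate RNA, DNase-treat, reverse-transcribe; PCR-amplify, label with 6-FAM, digest with HpaI; separate by capillary electrophoresis. Activity fitted both directions versus DMSO.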

In assay [6] the target is Hepatocyte nuclear factor 3-beta (Homo sapiens) (UniProt Q9Y261). In words: ATG_FoxA2_CIS: Attagene CIS-FACTORIAL HepG2 Assay for human Forkhead box A2 (FOXA2) (AID 2282942). The following applies: HepG2 cis-reporter transcription factor activity, 24 h; actives raise or lower the signal. The method in brief:
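Readout: fluorescent reporter transcripts resolved by capillary electrophoresis after RT-PCR. Transiently transfected HepG2, 24 h compound exposure, endogenous TF activity at cis promoter elements. Gain or loss of signal fitted relative to DMSO.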

The nature of assay [7]: ATG_FoxO_CIS: Attagene CIS-FACTORIAL HepG2 Assay for human Forkhead box O (FoxO) (AID 2282943). The following applies: HepG2 Attagene cis-reporter, FoxO element, mRNA; actives raise or lower the signal. The method in brief:
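Human hepatoma HepG2 cells carry transiently introduced reporter transcription units controlled by cis promoter elements. Chemical treatment lasted 24 h, and mRNA signal was compared with DMSO.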

A short description of assay [8]: ATG_GATA_CIS: Attagene CIS-FACTORIAL HepG2 Assay for human GATA Binding Protein (AID 2282944). Conditions: HepG2 GATA cis-element reporter, Attagene multiplex mRNA; actives raise or lower the signal. The method, boiled down: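 Transfected cis-reporter HepG2 cells were treated with chemicals for 24 hours. Total RNA was then converted to cDNA, amplified with reporter-specific primers and analysed by fluorescent capillary electrophoresis, using DMSO-treated wells as baseline.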

Assay [9] addresses Bile acid receptor (Homo sapiens) (UniProt Q96RI1). In words: ATG_IR1_CIS: Attagene CIS-FACTORIAL HepG2 Assay for human Nuclear Receptor Subfamily 1 Group H Member 4 (NR1H4), IR1 submotif (AID 2282946). Conditions: IR1 reporter transcription, actives raise or lower the signal. The method in brief: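 Cells (human HepG2) carry transiently transfected cis-promoter reporter transcription units. Compounds are incubated 24 h, total RNA is reverse-transcribed and amplified, and labelled fragments are resolved by capillary electrophoresis. Curves use DMSO as baseline.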

Assay [10] is described as follows: ATG_GRE_CIS: Attagene CIS-FACTORIAL HepG2 Assay for human Glucocorticoid Response Elements (GRE) (AID 2282947). The following applies: HepG2 GRE cis-reporter, Attagene multiplex mRNA; actives raise or lower the signal. The method, boiled down: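 Transient MRTU transfection of human HepG2 liver cells; cis-regulated reporters report endogenous factors. 24 h dosing → RNA isolation → RT-PCR → 6-FAM primer extension → HpaI cut → CE fragment analysis. Bidirectional fit, DMSO negative control.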

Assay [11] can be described thus: ATG_ISRE_CIS: Attagene CIS-FACTORIAL HepG2 Assay for human Interferon Regulatory Factor 1 (IRF1) binding to an Interferon-Stimulated Response Element (ISRE) (AID 2282948). Conditions: HepG2 ISRE cis-reporter (Attagene), mRNA transcription readout; actives raise or lower the signal. The method in brief:
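Transfected HepG2 (multiple reporter transcription units, cis elements) dosed 24 h. RNA → oligo(dT) RT → PCR → 6-FAM primer extension → HpaI → CE. DMSO = negative control/baseline.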

Assay [12] in a line: ATG_M_32_CIS: Attagene CIS-FACTORIAL HepG2 Assay for M32 Transcription Factor (Internal Marker) (AID 2282949).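 Note: background control marker of the multiplexed CIS panel rather than a real target.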 The following applies: HepG2 Attagene cis-factorial M32 reporter, mRNA; actives raise or lower the signal. The method, boiled down: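 HepG2 cells transiently transfected with multiplexed cis-regulated reporter units, dosed 24 h. Reporter mRNA quantified by RT-PCR, 6-FAM labelling, HpaI digestion and capillary electrophoresis; bidirectional fit vs DMSO.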

The nature of assay [13]: ATG_M_06_CIS: Attagene CIS-FACTORIAL HepG2 Assay for M06 Transcription Factor (Internal Marker) (AID 2282950). The following applies: HepG2 Attagene CIS-FACTORIAL M06 internal marker reporter; actives raise or lower the signal. The method, boiled down: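 Cells (HepG2, transiently carrying cis-driven reporter units) receive chemical for 24 h before RNA isolation. Reporter cDNA is PCR-amplified, FAM-labelled by primer extension, HpaI-digested and sized on a capillary analyser.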

The target in assay [14] is Hypoxia-inducible factor 1-alpha (Homo sapiens) (UniProt Q16665). In words: ATG_HIF1a_CIS: Attagene CIS-FACTORIAL HepG2 Assay for human Hypoxia Inducible Factor 1 (HIF1A) (AID 2282951). The following applies: HepG2 Attagene cis-factorial HIF1a reporter transcription; actives raise or lower the signal. The method, boiled down: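 RT-PCR/capillary electrophoresis fluorescence readout of reporter transcripts from endogenous-TF-driven cis elements in transfected HepG2 cells, 24 h exposure; activity fitted in both directions against DMSO controls.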

The target in assay [15] is Hepatocyte nuclear factor 6 (Homo sapiens) (UniProt Q9UBC0). Briefly: ATG_HNF6_CIS: Attagene CIS-FACTORIAL HepG2 Assay for human Hepatocyte Nuclear Factor 6 (HNF6) (AID 2282952). Conditions: HepG2 Attagene cis-factorial HNF6 reporter transcription; actives raise or lower the signal. The method in brief: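 HepG2 cells transiently transfected with cis-element-driven multiple reporter transcription units, dosed 24 h; reporter mRNA quantified by RT-PCR, FAM primer extension, HpaI digestion and capillary electrophoresis; bidirectional fit versus DMSO baseline.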

Assay [16] addresses Heat shock factor protein 1 (Homo sapiens) (UniProt Q00613). In words: ATG_HSE_CIS: Attagene CIS-FACTORIAL HepG2 Assay for human Heat Shock Transcription Factor 1 (HSE) (AID 2282953). The following applies: HepG2 HSE cis-reporter, Attagene RNA transcription; actives raise or lower the signal. The method, boiled down: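 Liver-derived HepG2 cells carry transiently introduced multiple reporter units governed by cis promoters. Reporter RNA measured 24 h post-dose through reverse transcription, PCR amplification, fluorescent labelling and capillary electrophoresis, normalised to DMSO.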

Assay [17] can be described thus: ATG_MRE_CIS: Attagene CIS-FACTORIAL HepG2 Assay for human Metal Responsive Element (MRE) (AID 2282954). The following applies: HepG2 MRE cis-reporter transcription, Attagene multiplex; actives raise or lower the signal. The method in brief: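 Transient MRTU transfection of HepG2 (FuGene 6); 24 h dosing; total RNA → oligo(dT) RT, PCR, 6-FAM primer extension, HpaI cut, CE. Bidirectional fit vs DMSO.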

Assay [18] can be described thus: ATG_ERE_CIS: Attagene CIS-FACTORIAL HepG2 Assay for Estrogen Response Element (ERE) (AID 2282940). Conditions: HepG2 ERE cis-reporter, Attagene RNA transcript; actives raise or lower the signal. The method in brief:
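Human liver cells (HepG2) bearing transiently transfected, promoter-regulated reporter units were exposed 24 h. Reporter mRNA induction was detected by capillary electrophoresis of labelled RT-PCR products and fitted bidirectionally to DMSO.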

Assay [19] is described as follows: ATG_GLI_CIS: Attagene CIS-FACTORIAL HepG2 Assay for human Zinc Finger Protein GLI1 (AID 2282945). Conditions: HepG2, Attagene cis-factorial reporter mRNA, GLI element; actives raise or lower the signal. The method in brief: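 Bidirectional curve fits relative to DMSO, using reporter mRNA levels from RT-PCR plus capillary electrophoresis. Cells were HepG2 transiently carrying cis-regulated reporter constructs, harvested 24 h after dosing.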

The nature of assay [20]: ATG_PBREM_CIS: Attagene CIS-FACTORIAL HepG2 Assay for human Phenobarbital-responsive Enhancer Module (PBREM) (AID 2282955). Conditions: HepG2 PBREM cis-reporter, Attagene multiplexed transcription; actives raise or lower the signal. The method in brief:
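Reporter mRNA read by RT-PCR, 6-FAM primer extension, HpaI digestion and capillary electrophoresis. Transfected HepG2 cells, 24 h compound exposure. Gain or loss of signal fitted bidirectionally relative to DMSO baseline.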

Hypoxia-inducible factor 1-alpha (Homo sapiens), sequence (Q16665 whole entry, looked up): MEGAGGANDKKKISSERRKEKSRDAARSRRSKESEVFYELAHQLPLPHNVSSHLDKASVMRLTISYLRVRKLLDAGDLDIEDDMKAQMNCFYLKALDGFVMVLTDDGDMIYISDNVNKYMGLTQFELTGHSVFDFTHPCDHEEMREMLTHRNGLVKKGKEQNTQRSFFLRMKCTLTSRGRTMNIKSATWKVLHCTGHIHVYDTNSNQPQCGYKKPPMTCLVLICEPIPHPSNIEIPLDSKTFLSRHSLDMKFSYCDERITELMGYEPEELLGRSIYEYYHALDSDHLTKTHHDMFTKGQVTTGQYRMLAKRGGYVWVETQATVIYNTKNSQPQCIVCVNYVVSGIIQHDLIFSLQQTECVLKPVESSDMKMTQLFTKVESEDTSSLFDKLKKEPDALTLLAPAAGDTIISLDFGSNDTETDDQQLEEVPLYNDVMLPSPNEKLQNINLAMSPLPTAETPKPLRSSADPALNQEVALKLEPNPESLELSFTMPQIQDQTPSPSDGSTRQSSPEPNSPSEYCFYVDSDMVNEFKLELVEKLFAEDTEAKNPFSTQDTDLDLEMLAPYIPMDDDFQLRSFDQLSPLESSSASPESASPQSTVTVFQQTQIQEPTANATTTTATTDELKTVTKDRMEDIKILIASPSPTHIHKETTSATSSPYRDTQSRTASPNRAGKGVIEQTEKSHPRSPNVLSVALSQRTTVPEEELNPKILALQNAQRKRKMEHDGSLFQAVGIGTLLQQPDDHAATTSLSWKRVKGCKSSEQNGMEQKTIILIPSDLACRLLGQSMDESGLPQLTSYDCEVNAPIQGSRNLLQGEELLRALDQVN
Hepatocyte nuclear factor 6 (Homo sapiens), sequence (Q9UBC0 whole entry, looked up): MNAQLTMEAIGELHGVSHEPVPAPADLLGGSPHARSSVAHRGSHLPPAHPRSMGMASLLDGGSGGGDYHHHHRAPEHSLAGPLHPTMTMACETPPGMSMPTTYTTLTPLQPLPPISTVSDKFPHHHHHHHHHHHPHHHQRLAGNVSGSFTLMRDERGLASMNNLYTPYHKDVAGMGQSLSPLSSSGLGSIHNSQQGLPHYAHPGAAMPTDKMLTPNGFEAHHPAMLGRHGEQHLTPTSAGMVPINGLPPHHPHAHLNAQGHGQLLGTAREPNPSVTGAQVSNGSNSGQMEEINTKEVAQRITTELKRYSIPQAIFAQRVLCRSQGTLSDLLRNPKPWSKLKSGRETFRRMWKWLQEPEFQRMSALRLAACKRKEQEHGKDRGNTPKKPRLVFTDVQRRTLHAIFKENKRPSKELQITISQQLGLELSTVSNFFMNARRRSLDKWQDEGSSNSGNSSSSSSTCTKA
Heat shock factor protein 1 (Homo sapiens), sequence (Q00613 whole entry, looked up): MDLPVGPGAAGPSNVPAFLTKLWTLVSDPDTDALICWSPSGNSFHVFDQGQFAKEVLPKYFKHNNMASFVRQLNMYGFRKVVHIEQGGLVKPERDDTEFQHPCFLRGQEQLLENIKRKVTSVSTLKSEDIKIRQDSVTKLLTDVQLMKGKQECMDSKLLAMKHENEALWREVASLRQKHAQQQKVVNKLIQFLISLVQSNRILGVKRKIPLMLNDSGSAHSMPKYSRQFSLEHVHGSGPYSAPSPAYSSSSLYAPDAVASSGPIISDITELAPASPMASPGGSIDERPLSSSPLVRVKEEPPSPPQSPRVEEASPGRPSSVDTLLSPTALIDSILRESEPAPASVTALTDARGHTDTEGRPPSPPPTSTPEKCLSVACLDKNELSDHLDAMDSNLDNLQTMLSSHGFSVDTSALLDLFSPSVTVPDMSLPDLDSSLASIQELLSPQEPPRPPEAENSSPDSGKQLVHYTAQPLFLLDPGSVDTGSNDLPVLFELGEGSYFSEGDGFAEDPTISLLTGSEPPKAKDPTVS
Hepatocyte nuclear factor 3-beta (Homo sapiens), sequence (Q9Y261 whole entry, looked up): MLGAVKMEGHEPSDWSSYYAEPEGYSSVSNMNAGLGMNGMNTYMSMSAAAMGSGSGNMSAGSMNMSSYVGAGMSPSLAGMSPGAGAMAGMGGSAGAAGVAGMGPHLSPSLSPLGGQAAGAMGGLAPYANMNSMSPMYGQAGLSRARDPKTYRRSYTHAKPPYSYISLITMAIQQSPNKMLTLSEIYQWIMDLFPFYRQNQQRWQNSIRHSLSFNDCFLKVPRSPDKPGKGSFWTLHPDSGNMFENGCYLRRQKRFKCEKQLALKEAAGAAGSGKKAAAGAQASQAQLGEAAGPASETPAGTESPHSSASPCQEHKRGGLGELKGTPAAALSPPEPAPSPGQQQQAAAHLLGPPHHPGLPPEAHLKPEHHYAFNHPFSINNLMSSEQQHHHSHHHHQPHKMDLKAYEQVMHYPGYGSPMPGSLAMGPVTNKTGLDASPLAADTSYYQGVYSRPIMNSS
Bile acid receptor (Homo sapiens), sequence (Q96RI1 whole entry, looked up, the tested form may be a part): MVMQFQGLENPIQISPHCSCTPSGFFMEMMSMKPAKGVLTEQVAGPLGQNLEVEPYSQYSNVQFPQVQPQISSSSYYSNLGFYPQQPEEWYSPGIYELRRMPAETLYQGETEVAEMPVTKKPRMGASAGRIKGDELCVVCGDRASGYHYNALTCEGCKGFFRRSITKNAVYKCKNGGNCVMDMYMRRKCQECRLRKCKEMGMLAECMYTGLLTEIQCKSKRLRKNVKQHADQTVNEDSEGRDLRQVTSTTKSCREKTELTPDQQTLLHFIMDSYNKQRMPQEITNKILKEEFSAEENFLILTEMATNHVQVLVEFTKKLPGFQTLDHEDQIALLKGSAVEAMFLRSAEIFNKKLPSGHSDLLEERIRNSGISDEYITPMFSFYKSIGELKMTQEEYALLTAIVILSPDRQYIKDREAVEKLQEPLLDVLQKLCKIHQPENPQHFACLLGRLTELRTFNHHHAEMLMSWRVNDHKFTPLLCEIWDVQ

As usually defined, the AC50 is the midpoint of the concentration-response curve, whichever way the signal moves. On to `c1ccc(CCCc2ccncc2)cc1`, for which the outcome in [1], in [2], in assay [3], in [4], in [6] and in assay [7] was inactive. Further, the compound was called inactive in assay [8], in assay [9], in [10], in assay [11], in assay [12] and in [13]. In addition, the call in [14], in assay [15] and in [17] was inactive. For the same compound, the AC50 in [5] was 155 µM (active); in assay [16] it was 144 µM (active).

Consider `CC(=O)OCC(=O)[C@@]12N=C(C)O[C@@H]1C[C@H]1[C@@H]3CCC4=CC(=O)C=C[C@]4(C)[C@H]3[C@@H](O)C[C@@]12C`, for which the result in assay [1], in [2], in assay [3], in [4], in assay [5] and in assay [8] was inactive. The call in assay [19], in [11], in [12], in [14], in assay [15] and in assay [16] was inactive. In addition, the compound was classed as inactive in assay [17] and in assay [20]. In addition, the AC50 in assay [18] was 34.2 µM (active); in assay [10], 0.189 µM (active).

For `CCO[Si](C)(OCC)OCC`, the result in assay [1], in assay [2], in [3], in [4], in assay [5] and in assay [6] was inactive. Besides, the result in [7], in assay [8], in [10], in [11], in [12] and in [13] was inactive. In addition, the call in assay [14], in assay [15], in assay [17] and in [20] was inactive.

`CC(C)(C)C1CCCCC1=O` (stereo unspecified): the outcome in assay [1], in assay [2], in [3], in assay [4], in assay [18] and in assay [5] was inactive. Moreover, the call in assay [7], in [19], in assay [10], in assay [11], in [12] and in [13] was inactive. Besides, the compound was called inactive in [14], in assay [15], in assay [16], in [17] and in [20].

These data come from PubChem BioAssay (EPA / NIEHS).
